{
  "source": "PubChem BioAssay AID652104",
  "about": "(National Center for Advancing Translational Sciences (NCATS), 2013)",
  "note": "The campaign covered roughly 410,000 compounds. About 7,200 (1.8%) were called active. Roughly 7% stayed inconclusive and do not appear here. Shown is part of a subset that was picked to be rich in actives. Entries that show only a call come without a potency. A number with no mark means an inactive call. Calls come from the whole dose curve; as a rule, active = well fitted activation curve with a large enough effect; inconclusive = small, poorly fitted or top-dose-only effect, or another doubt; inactive = no such curve, though single readings can be large or run the other way. Potency is the fitted concentration of half-maximal effect.",
  "data": [
    {"test": "qHTS of TDP-43 Inhibitors; note: nearly all actives have a fitted effect of over 50% in size", "details": "TDP-43 expressing yeast growth rescue, BacTiter-Glo, 24 h; series mostly up to 46.1 µM", "description": "The goal of this project is to identify new chemical probes capable of reversing the toxicity associated with TDP-43 which is associated with frontotemporal lobar degeneration and amyotrophic lateral sclerosis. These compounds will provide a complementary approach to deciphering the tangled mechanisms of toxicity and protection that we have uncovered through genome-wide genetic screens and are beginning to uncover in a large-scale proteomics analysis with mass spectroscopy.\nTo this end, a miniaturized assay was developed to be screened against the Molecular Libraries Small Molecule Repository (MLSMR) to discover TDP-43 inhibitors. Please note that in the set-up this yeast-based assay compounds that inhibit as TDP-43, have a read-out as activators.\nNIH Chemical Genomics Center [NCGC]\nNIH Molecular Libraries Probe Centers Network [MLPCN]\nAssay Submitter (PI): Susan Lindquist, Whitehead Institute/MIT\nDispense 2.5 microL yeast galactose medium per 1536-well plate, pin compound, dispense 2.5 microL TDP-43 expressing yeast in galactose medium at OD600=0.02 (pregrown in raffinose medium to mid-log phase) per well, incubate for 24 hr at 30 deg C, and cell growth will be measured using 5 microL of Bactiter/Glo reagent to entire plate and read using Luminescence Protocol in ViewLux.", "values": [
      {"smiles": "CCCCCc1ccc(-c2ccc(C(=O)O)cc2)nc1", "Potency": "3.16 µM (active)"},
      {"smiles": "Cc1cc2ccccc2n1CCNC(=O)COc1ccc2ccccc2c1", "Potency": "35.5 µM (active)"},
      {"smiles": "CC1CCN(c2ccc(S(=O)(=O)Nc3cc(C(=O)O)cc(C(=O)O)c3)cc2[N+](=O)[O-])CC1", "Potency": "inactive"},
      {"smiles": "CCc1cccc(C)c1NS(=O)(=O)c1ccc(-c2cc(C)no2)s1", "Potency": "inactive"},
      {"smiles": "CC1(C(=O)NCc2ccc(F)c(F)c2)Cc2c(-c3ccc4c(c3)OCO4)ccnc2O1", "note": "(configuration not stated)", "Potency": "35.5 µM (active)"},
      {"smiles": "CN(C(=O)CSc1nc2ccc(NC(=O)COc3ccccc3)cc2s1)c1ccccc1", "Potency": "inactive"},
      {"smiles": "Fc1ccc2nc(Nc3nc4c(s3)CCCC4)sc2c1", "Potency": "2.24 µM (active)"},
      {"smiles": "Cc1ccc2c(N)c(C(=O)c3ccccc3)sc2n1", "Potency": "14.1 µM (active)"},
      {"smiles": "Cc1ccc(-c2nnc(Nc3cccc(Br)c3)c3ccccc23)cc1S(=O)(=O)NCC1CCCO1", "note": "(configuration not stated)", "Potency": "inactive"},
      {"smiles": "COc1ccc(C)cc1S(=O)(=O)NCCc1ccccc1", "Potency": "inactive"},
      {"smiles": "Cc1cc(C)cc(-n2ccnc2SCC(=O)Nc2nc3ccccc3s2)c1", "Potency": "inactive"},
      {"smiles": "CCN(CCCNC(=O)c1ccc(Sc2ccc(C)cc2)c(NC(C)=O)c1)c1cccc(C)c1", "Potency": "inactive"},
      {"smiles": "Cn1c(=O)c2[nH]c(NCC3CCCO3)nc2n(-c2ccccc2)c1=O", "note": "(configuration not stated)", "Potency": "inactive"},
      {"smiles": "COc1ccc(-c2ccc(CN3C(C(C)C)C(=O)N(Cc4cn(CC5CCCCC5)nn4)CCS3(=O)=O)cc2)cn1", "note": "(configuration not stated)", "Potency": "inactive"},
      {"smiles": "COc1ccc(C(=O)NCC(c2ccc(N(C)C)cc2)N2CCc3ccccc32)c(OC)c1", "note": "(configuration not stated)", "Potency": "inactive"},
      {"smiles": "CCOC(=O)C1=C(NC(=S)NC(=O)c2ccccc2)c2ccccc2CC1(C)C", "Potency": "inactive"},
      {"smiles": "O=C(Nc1nc2ccc(F)cc2s1)c1nc(SCc2ccccc2F)ncc1Cl", "Potency": "inactive"},
      {"smiles": "CCOc1ccc(OCC)c(Nc2nc3ccccc3n3nnnc23)c1", "Potency": "inactive"},
      {"smiles": "COc1ccccc1N1CCN(C(=O)c2cc3c(-c4ccc(Cl)cc4)nn(C)c3s2)CC1", "Potency": "35.5 µM (active)"},
      {"smiles": "CC1(C(=O)NCc2ccco2)Cc2c(-c3ccc4c(c3)OCO4)ccnc2O1", "note": "(configuration not stated)", "Potency": "inactive"},
      {"smiles": "CCOc1ccc(-n2nc3ccc(NC(=O)c4ccc(OC)c(Cl)c4)cc3n2)cc1", "Potency": "inactive"},
      {"smiles": "S=c1[nH]nc(NCCc2ccccc2)s1", "growth rescue (activation)": "-8.25% [at 0.397 µM]"},
      {"smiles": "CCN1CCN(CCCNC(=O)c2ccc3c(c2)sc2nc(-c4ccc(OC)cc4)cn23)CC1", "Potency": "inactive"},
      {"smiles": "CCOc1ccc(N(Cc2ccccc2)C(=O)c2nc(SCC)ncc2Cl)cc1", "Potency": "inactive"},
      {"smiles": "CC(=O)c1cccc(Nc2ccc3cc(S(=O)(=O)N4CCC(C)CC4)ccc3n2)c1", "Potency": "inactive"},
      {"smiles": "Cc1ccc(C(=O)N/N=C\\c2cc(Br)c(Br)o2)cn1", "Potency": "inactive"},
      {"smiles": "CCOc1ccc(NC(=O)c2cnn(-c3ccccc3)c2-n2cccc2)cc1", "growth rescue (activation)": "-9.72% [at 9.22 µM]"},
      {"smiles": "Cc1ccc(NC(=O)COc2coc(CN3CCc4ccccc4C3)cc2=O)cc1Cl", "Potency": "inactive"},
      {"smiles": "CSc1ncc(C(=O)NCc2ccccc2Cl)c(C(F)(F)F)n1", "Potency": "inactive"},
      {"smiles": "Cc1ccc(Cl)cc1N1CCN(C(=O)C2CCC(CNS(=O)(=O)c3cccs3)CC2)CC1", "note": "(configuration not stated)", "Potency": "inactive"},
      {"smiles": "CCNC(=O)Cn1nc(C)n2c(cc3c(OC)cccc32)c1=O", "Potency": "inactive"},
      {"smiles": "CC(=O)N1c2ccccc2CC1C(=O)N1CCN(c2ccc(F)cc2)CC1", "note": "(configuration not stated)", "Potency": "inactive"},
      {"smiles": "COc1ccc(Cl)cc1-c1cc(C(=O)Nc2cc(OC)c(OC)c(OC)c2)[nH]n1", "Potency": "inactive"},
      {"smiles": "CC1=C(C(=O)Nc2ccccc2Cl)C(c2cccs2)n2ncnc2N1", "note": "(configuration not stated)", "Potency": "inactive"},
      {"smiles": "CC1CCC2(CC1)N=C(c1ccccc1)C(=O)N2CC(=O)Nc1ccc(F)c(Cl)c1", "note": "(configuration not stated)", "Potency": "inactive"},
      {"smiles": "COc1ccc(-c2nc(CN3CCC(C(=O)NCCN(CC(C)C)CC(C)C)CC3)c(C)o2)cc1OC", "Potency": "inactive"},
      {"smiles": "Cc1ccc(C(=O)CC2(O)C(=O)N(CCc3ccccc3)c3ccc(Br)cc32)cc1", "note": "(configuration not stated)", "Potency": "35.5 µM (active)"},
      {"smiles": "Cc1cc(NC(=O)c2cc(-c3cccs3)on2)nn1Cc1ccc(Cl)cc1", "Potency": "inactive"},
      {"smiles": "O=C(Nc1ccc2oc(-c3ccc(O)c(Br)c3)nc2c1)c1cc2ccccc2o1", "Potency": "inactive"},
      {"smiles": "CCNC(=O)c1cc2n(n1)CCCN(Cc1ccc(C)cc1)C2=O", "Potency": "inactive"},
      {"smiles": "COc1cc(C(=O)NCCc2csc3nc(-c4ccccc4C)nn23)cc(OC)c1OC", "Potency": "inactive"},
      {"smiles": "O=S1(=O)CCOC[C@H](Cc2ccccc2)N1Cc1ccccc1Br", "Potency": "inactive"},
      {"smiles": "Cc1ccc(SCC(=O)Nc2ccc3oc(-c4ccccc4C)nc3c2)cc1", "Potency": "inactive"},
      {"smiles": "CC(=O)Nc1cccc(-c2ccnc3c2CC(C)(C(=O)NCc2ccccc2)O3)c1", "note": "(configuration not stated)", "Potency": "inactive"},
      {"smiles": "Cc1ccc(CSc2nc3cccnc3n2Cc2ccc(C(=O)NC3CC3)cc2)cc1", "Potency": "inactive"},
      {"smiles": "c1ccc(Cc2c(-c3ccco3)nc3c4ccccc4ccn23)cc1", "Potency": "35.5 µM (active)"},
      {"smiles": "O=C(CSc1nnc(-c2cccs2)n1Cc1ccccc1)N1CCc2ccccc2C1", "Potency": "inactive"},
      {"smiles": "Cc1cc(C=O)c(C)n1-c1ccc(NC2CCCCC2)c([N+](=O)[O-])c1", "Potency": "35.5 µM (active)"},
      {"smiles": "COc1ccccc1-c1nnc(NC(=O)c2ccc3ncsc3c2)o1", "Potency": "11.2 µM (active)"},
      {"smiles": "CC(C)(C)C(=O)c1c(N)[nH]c(C(=O)c2ccccc2)c1-c1ccc(F)cc1", "Potency": "inactive"},
      {"smiles": "O=C(Nc1ccc(C(=O)OCc2cc(=O)n3nc(C4CC4)sc3n2)cc1)c1ccc(F)cc1", "Potency": "inactive"},
      {"smiles": "CCOC(=O)/C(=C\\c1ccc([N+](=O)[O-])cc1)C(=O)c1cc(C(C)=O)c(Nc2ccccc2)s1", "Potency": "inactive"},
      {"smiles": "Cc1ccccc1NC(=O)Cn1c(=O)n(CCCCC(=O)NCc2ccccc2Cl)c(=O)c2ccccc21", "Potency": "inactive"},
      {"smiles": "O=C(CSc1nc2ccccc2o1)N1CCN(c2ccc(Cl)cc2)CC1", "Potency": "inactive"},
      {"smiles": "COc1ccccc1CNC(=O)NCc1noc2ccc(C)cc12", "Potency": "inactive"},
      {"smiles": "CC(C)CNc1ncnc2c1nnn2C", "Potency": "inactive"},
      {"smiles": "O=C(Oc1ccc(F)cc1)N1CCOCC1", "Potency": "inactive"},
      {"smiles": "O=C(c1cnn(-c2ccc(Cl)cc2)c1)c1ccccc1O", "Potency": "inactive"},
      {"smiles": "Cc1ccc(S(=O)(=O)n2nc(-c3ccc(Cl)cc3)nc2NCc2ccccc2)cc1", "Potency": "inactive"},
      {"smiles": "CCc1cc2c(N3CCN(c4nnc(CC)s4)CC3)ncnc2s1", "Potency": "17.8 µM (active)"},
      {"smiles": "Cc1nc2ccn(Cc3cccs3)c(=O)c2cc1C(=O)NCc1ccc(Cl)cc1", "Potency": "inactive"},
      {"smiles": "Cc1ccc(CN2C(=O)SC(Nc3ccccc3)C2=O)cc1", "note": "(configuration not stated)", "Potency": "inactive"}
    ]}
  ]
}
